Bioassay records as filed in PubChem BioAssay.
An excerpt weighted towards active compounds, which were near 3.2% of everything screened.
USP1-UAF1 inh – USP1/UAF1 (human) deubiquitinase inhibition; 390,000 tested, 0.23% active; recombinant USP1/UAF1, Ub-Rhodamine cleavage fluorescence; Potency, µM (series often up to 57.1 µM), without a hit: at the top dose activity change, negative = inhibition, hits mostly inhibitors; further: potency means the concentration at half of the fitted maximal effect; nearly all actives have a fitted effect of over 60% in size
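Step one: compound is pinned into 1nM USP1/UAF1 in HEPES pH 7.8 buffer with TCEP. Step two: 15 min room-temperature incubation. Step three: Ub-Rho (150nM final) starts cleavage, tracked by fluorescence over six one-minute reads.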
Coupling enz – coupling enzyme interference in Giardia aldolase counter-screen | coupling enzyme system counterscreen, AmpLite Red fluorescence | activity change, negative = inhibition, % at 58.2 µM, hits read low | 290,000 tested, 0.67% active | AID 2472; in the data active means activity change below about -30%
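Activity here indicates interference with the coupling reaction, not aldolase inhibition. Compounds at 57.5 uM final met coupling enzymes for 10 min at RT; substrate and AmpLite Red detection followed, with a 525/598 nm fluorescence read after 20 min.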
USP2a inh – inhibitors of human ubiquitin-specific protease USP2a; 330,000 tested, 0.01% active; AID 463254; USP2 core, Ub-CHOP2 coupled fluorogenic reporter, 485/531; Potency, µM (highest dose often 38.3 µM), without a hit: at the highest dose activity change, negative = inhibition, most hits filed as inhibitors; O75604;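 further: potency means the concentration at half of the fitted maximal effect; plate controls were DMSO wells for no effect and full inhibition by NEM control for full effect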
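Cell-free coupled assay: 10nM USP2 core preincubated 30min RT with compound in Tris-HCl pH 8.0/CaCl2/CHAPS buffer, then 25nM Ub-CHOP2 and 25nM reporter substrate; fluorescence (Ex 485/Em 531) read after 60min RT, normalized to NEM inhibition, concentration-response curves fitted.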
VDR inhibitor – vitamin D3 receptor (human) inhibition; P11473; VDR-SRC2-3 peptide fluorescence polarization, 2 h; Potency, µM, inactives show max response, negative = inhibition, usual class: inhibitors; 400,000 tested, 0.93% active; AID 504847; further: potency means the concentration at half of the fitted maximal effect
Target sequence (P11473 whole entry, looked up): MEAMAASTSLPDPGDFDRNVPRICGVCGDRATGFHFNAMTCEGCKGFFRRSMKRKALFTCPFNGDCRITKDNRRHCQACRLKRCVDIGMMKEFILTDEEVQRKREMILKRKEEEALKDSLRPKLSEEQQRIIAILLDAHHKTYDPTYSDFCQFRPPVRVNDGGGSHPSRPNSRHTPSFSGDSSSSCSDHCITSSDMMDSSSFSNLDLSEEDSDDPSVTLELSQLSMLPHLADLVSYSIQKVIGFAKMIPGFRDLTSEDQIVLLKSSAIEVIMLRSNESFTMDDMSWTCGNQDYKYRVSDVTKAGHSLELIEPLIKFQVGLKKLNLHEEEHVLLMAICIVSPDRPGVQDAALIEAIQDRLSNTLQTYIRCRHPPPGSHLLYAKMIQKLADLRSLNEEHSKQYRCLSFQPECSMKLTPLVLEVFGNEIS
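Fluorescence polarization assay of small-molecule disruption of VDR binding to coregulator peptide SRC2-3. Compounds and controls pin-transferred, then read after 2 h incubation at ambient room temperature.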
GALK inh – blocks human galactokinase activity; Purified GALK, Kinase-Glo residual ATP luminescence; 270,000 tested, 0.007% active; P51570; Potency, µM (doses to about 57.5 µM), for inactives: at the highest dose activity change, negative = inhibition, hits mostly inhibitors; further: potency means the concentration at half of the fitted maximal effect
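GALK at 5 nM final was combined with compound, 35 uM ATP and 100 uM galactose in HEPES pH8.0 with MgCl2 and DTT. The reaction ran one hour at room temperature before luminescent ATP detection.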
PLK1 PBD block – blocks phosphopeptide binding to human PLK1 polo-box domain; P53350; Plk1 PBD binding of FITC phosphopeptide, fluorescence polarization; Potency, µM, for the others: max response, negative = inhibition, hits mostly inhibitors; 360,000 tested, 2.8% active; AID 720504; further: potency means the concentration at half of the fitted maximal effect; series mostly up to about 57 µM; nearly all actives have a fitted effect of over 65% in size
* = called active by the depositor; ? = inconclusive; / = no result given; ! = a repeat was not active; [ ] = dose if it differs, or a comment. Unless noted, the call rests on the fitted dose curve; in most records, active means well fitted curve in the direction sought with a large enough effect; inconclusive means small, poorly fitted or top-dose-only effect, or another doubt; inactive means no such curve, though single readings can be large; an effect the other way counts as inactive or inconclusive. Unless noted, on the % scale 0 is the no-effect control and ±100 the full control effect.

SMILES	USP1-UAF1 inh	Coupling enz	USP2a inh	VDR inhibitor	GALK inh	PLK1 PBD block
COc1ccc(NC(=O)c2ccc(-c3ccc([N+](=O)[O-])cc3)o2)cc1	-16.2%	-30.5*	-0.9%	10.7%	-1.6%	-3.6%
O=C(c1c(F)c(F)c(F)c(F)c1F)N1CCN(c2cccc(C(F)(F)F)c2)CC1	-16.6%	-5.5	0.1%	?	0.2%	5.97µM*
COC(CN(C)C(=O)C1CCC(CNS(=O)(=O)c2ccccc2)CC1)OC (stereo unspecified)	-17.5%	4.8	-4.6%	-6.7%	4.7%	-4.8%
Cn1cccc1/C=C1\CCC/C(=C\c2cccn2C)C1=O	22.4µM*	-5.3	?	-17.5%	-1.9%	22.3%
O=C(N/N=C/c1ccc(Cl)cc1Cl)c1ccncc1	-20.8%	1.4	1.8%	9.3%	5.8%	-8.6%
CSc1nnc(SCC(=O)N(C)c2c(N)n(Cc3ccccc3)c(=O)[nH]c2=O)s1	-24.7%	/	0.9%	-19.6%	/	-8.5%
COc1ccc(N2C(=NC(=O)C3CCCCC3)SC3CS(=O)(=O)CC32)cc1 (stereo unspecified)	-12.7%	1.3	3.3%	1.5%	5.9%	2.0%
c1ccc(C2=Nn3c(nnc3-c3cccs3)SC2)cc1	3.1%	0.1	-1.1%	-0.1%	1.1%	-1.8%
Cc1ccc(-c2nc3ccc([N+](=O)[O-])cc3[nH]2)cc1	-11.3%	-30.8*	-0.2%	-11.7%	10.7%	-8.2%
COc1ccc(C2CC(c3cccc([N+](=O)[O-])c3)=NN2/C(C)=C/C(C)=O)cc1 (stereo unspecified)	-13.3%	/	/	/	/	10.0%
CCCCNC(=O)[C@@H]1CCCN1S(=O)(=O)c1cccc2cccnc12	-16.2%	/	2.1%	-5.2%	/	2.3%
Cc1ccc(S(=O)(=O)/N=C2/C=C(Sc3ncn[nH]3)C(=O)c3ccccc32)cc1	1µM*	-54.9*	6.4%	10µM*	1.3%	0.752µM*
CCC(=O)c1ccc(OCC(=O)OCC(=O)Nc2c(C)n(C)n(-c3ccccc3)c2=O)cc1	-13.4%	/	1.7%	-18.2%	/	-5.1%
CC(C(=O)N1CCN(C=O)CC1)N1C(=O)c2ccccc2C1=O (stereo unspecified)	-20.4%	3.7	0.9%	-15.1%	2.6%	18.9µM*
CC(C)CC(NC(=O)OCc1ccccc1)C(=O)NC(Cc1ccccc1)C(=O)CCl (stereo unspecified)	-26.3%	/	/	70.8µM*	/	-11.6%
CC1=CC2C(=O)c3cccc(O)c3C(=O)C2C(O)=C1 (stereo unspecified)	/	-6.4	/	25.1µM*	/	/
CNC(=O)Oc1ccc2c(c1)[C@@]1(C)CCN(C)C1N2C (stereo partly specified)	/	-35.8*!	/	-11.6%	/	/
Cc1ccccc1NC(=S)c1ccc2ccccc2n1	-21.2%	0.3	-1.8%	7.8%	4.4%	2.67µM*
O=C1C=C(O)c2cccc3cccc1c23	-13.5%	-4.9	2.5%	3.4%	-1.9%	-16.6%
COc1ccccc1N1CCN(c2ccc(-c3nc(-c4ccccc4C)no3)cc2[N+](=O)[O-])CC1	-18.6%	/	/	6.1%	/	/
CC(=O)Nc1cccc(S(C)(=O)=O)c1	-18.3%	-1.0	3.2%	-15.6%	1.3%	-26.4%
C#CCOc1c(Cl)cc(/C=C2/C(=O)ON=C2C)cc1OC	-6.5%	4.8	1.3%	?	2.9%	4.74µM*
CC(C)C[C@@H](CN1CCCC1CN1C(=S)NC[C@@H]1Cc1ccc(O)cc1)N1C[C@H](Cc2ccc(O)cc2)N(CC2CCCCC2)C1=S (stereo partly specified)	-6.2%	/	/	-22.1%	/	18.9µM*
Nc1ccccc1S(=O)(=O)Nc1cccc2cccnc12	/	-47.9*	/	-5.6%	/	/
CCOc1c(Br)cc(C2NC(=O)CCC2[N+](=O)[O-])cc1OC (stereo unspecified)	-21.0%	1.2	5.2%	-12.5%	-1.8%	-2.0%
SMILES	USP1-UAF1 inh	Coupling enz	USP2a inh	VDR inhibitor	GALK inh	PLK1 PBD block
COc1ccc(NC(=O)c2ccc(COc3ccccc3)o2)cc1	-17.4%	0.0	3.4%	?	-2.3%	10.6µM*
CCN(CC(=O)Nc1ccccc1C(F)(F)F)C(=O)Cc1ccc2c(c1)CCC2	-10.8%	/	-0.2%	0.4%	/	-0.3%
Cc1cc(C)n(-c2cc(Cl)ccc2[N+](=O)[O-])n1	-11.7%	-7.9	6.1%	-5.1%	0.6%	26.7µM*
Cc1nn(CCc2nc(-c3ccco3)cs2)c2[nH]c(=O)cc(C(F)(F)F)c12	-13.7%	6.6	-5.7%	-82.4%	3.2%	10.6µM*
C=CCOC(=O)C1=C(C)OC(N)=C(C#N)C1c1c(C)nn(-c2ccccc2)c1Cl (stereo unspecified)	-6.8%	-11.6	1.9%	7.7%	8.6%	-14.1%
O=C(Cc1cccc2ccccc12)Nc1ccc(Br)cc1C(=O)O	-15.1%	-16.9	3.9%	?	-3.8%	-23.4%
Cc1ccc(NC(=O)Cn2nc(C)cc2C)cc1	-9.5%	5.4	0.9%	-11.6%	10.3%	-5.9%
Cc1ccc2cc(C#N)c(N3CCCN(C(=O)C4CCCO4)CC3)nc2c1 (stereo unspecified)	-15.3%	-2.5	0.0%	-10.7%	0.2%	0.3%
O=S(=O)(NC(=S)c1ccccc1)c1ccccc1	-7.3%	/	/	-28.3%	/	?
CN1C(=O)C2(C(C#N)=C(N)Oc3n[nH]c(-c4ccc(Cl)cc4)c32)c2ccccc21 (stereo unspecified)	1.2%	-8.5	-0.3%	-5.2%	-4.4%	-0.6%
O=C(COc1ccc(Cl)cc1)NC1CC1	-20.5%	/	-0.1%	15.1%	8.5%	3.1%
Cc1ccc(C(=O)OCC(=O)N2CCC(C)CC2)cc1S(=O)(=O)N1CCCCC1	-24.2%	/	3.2%	-12.4%	-4.0%	-7.3%
CC(Oc1cc2oc(=O)c3c(c2cc1Cl)CCCC3)C(=O)NCCN1CCOCC1 (stereo unspecified)	-23.4%	1.2	-0.2%	?	5.7%	23.8µM*
Cc1nn(Cc2ccccc2)c2c1C(c1cccc(Cl)c1)C(C#N)=C(N)O2 (stereo unspecified)	-8.7%	5.9	-2.0%	?	-0.2%	26.7µM*
O=C(O)C1Sc2[nH]c(=O)sc2C2c3ccc(O)cc3OC(=O)C12 (stereo unspecified)	?	-1.5	9.5%	-0.2%	-3.3%	29.9µM*
COCCN(C(=O)CSc1nnc(C)n1Cc1ccccc1)c1c(N)n(Cc2ccccc2)c(=O)[nH]c1=O	0.5%	4.8	0.4%	-1.4%	-0.4%	26.7µM*
Cc1nc2scc(C)n2c(=O)c1S(=O)(=O)NCC1CCN(Cc2ccc(Cl)cc2)CC1	-16.8%	4.0	0.6%	-7.6%	-2.9%	18.9µM*
CC(C)N1CCc2c(sc(NC(=S)NC(=O)c3ccccc3)c2C#N)C1	-5.2%	-38.8*	3.4%	-9.5%	-2.2%	?
O=C(CSc1nc2ccccc2n1Cc1ccccc1Cl)NCc1ccccc1	-19.4%	/	/	10.6%	/	/
CC1CN2C(c3ccc(Cl)cc3)=CSC2=N1 (stereo unspecified)	-0.3%	-3.5	-1.3%	-4.0%	-2.2%	-25.8%
CCCN1CCc2c(sc(NC(=S)NC(=O)c3ccccc3)c2C#N)C1	-29.0%	0.6	12.0%	?	0.8%	7.52µM*
N#Cc1c(/N=C/c2ccc(-c3ccccc3C(=O)O)o2)sc2c1CCCC2	-18.5%	7.5	2.5%	-14.0%	1.8%	37.7µM*
Cc1c(C)n(CC(O)CSc2ccccc2)c2ccccc12 (stereo unspecified)	/	/	/	/	/	2.38µM*
